High-throughput results: PubChem BioAssay, several laboratories
This is a sample that favours compounds with a hit; in the whole collection about 3.9% have one here.
HIF-2a inh – blocks HIF-2a reporter activity; 786-0 RCC cells HIF-2a reporter, luciferase luminescence, overnight; 360,000 tested, 0.72% active; inhibition, % at 18.8 µM; AID 624352;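 active means inhibition of the luminescence signal of 40% or more relative to plate controls, in a single-dose primary screen at 18.75 µM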
HSP90 refold inh – blocks HSP90-mediated luciferase refolding in reticulocyte lysate; inhibition, % at 5.6 µM; AID 1789; Rabbit reticulocyte lysate, luciferase refolding luminescence, 3 h; 290,000 tested, 0.91% active;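 active means inhibition above the screen-wide mean plus 3 SD, computed separately per campaign, cut at about 16% in these data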;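 further: 0% = DMSO wells and 100% = 60 µM geldanamycin wells; inhibitors lower the luminescence because luciferase stays unfolded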
TRAIL sens C8 – sensitizes caspase-8 expressing cells to TRAIL; NB7+C8 cells + TRAIL, ATPlite viability luminescence; inhibition (viability loss, TRAIL sensitization), % at 10 µM; 360,000 tested, 1% active;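 active means compounds causing at least 50% loss of cell viability in the single-dose screen, relative to plate controls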
aSyn UTR inh – 5' untranslated region of α-synuclein, MLPCN primary screen; 300,000 tested, 0.82% active; AID 1813; inhibition, % (tested at 7.5 µM); alpha-synuclein 5'UTR reporter, inhibitor activity; in the data active means inhibition above about 60%;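 further: H4 neuroglioblastoma cells stably carrying SNCA 5'UTR luciferase fusion; 0% = DMSO wells and 100% = positive control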
TROY NFkB inh – blocks TROY-dependent signaling in reporter cells. Q293 LMP1-TROYcd NF-kB luciferase reporter, 4 h. inhibition, % at 10 µM. 360,000 tested, 0.98% active;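 active means compounds whose plate-normalised and pattern-corrected inhibition of the luciferase reporter signal at the single screening dose is 50% or more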
TWEAK Fn14 block – inhibitors of TWEAK-Fn14 interaction signaling | TWEAK-stimulated Fn14 reporter cells, luciferase luminescence, 8 h | inhibition, % at 10 µM | 360,000 tested, 2% active | AID 1159606; in the data active means inhibition above about 50%
* marks the source's active call; other numbers are inactive results; ? = inconclusive; · = no result shown.

SMILES | HIF-2a inh | HSP90 refold inh | TRAIL sens C8 | aSyn UTR inh | TROY NFkB inh | TWEAK Fn14 block
COC1=CC(=O)OC(c2cccc([N+](=O)[O-])c2)C1 (configuration not stated) | -3.0 | · | -3.5 | · | · | ·
O=C1C(C=Nc2ccc(F)cc2)=C(O)c2ccccc21 | -215.1 | 0.6 | 56.6* | -213.9 | 35.4 | 80.3*
Cc1ccc(-n2c(-c3ccc(Br)cc3)c[n+]3c2CCc2ccc4cccnc4c2-3)cc1 | 9.6 | 1.7 | 65.2* | 85.9* | 43.6 | -58.7
OCc1ccccc1-c1ccc2nccn2c1 | 5.8 | · | -16.8 | · | 48.1 | 32.5
C=C(Cl)COc1ccc2c(CCC)cc(=O)oc2c1 | -89.5 | 6.7 | -6.4 | -12.6 | -60.3 | -25.4
O=C(NCc1ccc2c(c1)OCO2)c1ccc(NC(=O)C2CCCO2)cc1 (configuration not stated) | 4.6 | 6.6 | -12.9 | 14.1 | -11.6 | 5.5
CC(C)C#Cc1cnc2c(c1)C(=O)N([C@H](C)CO)C[C@@H](C)[C@H](CN(C)C(=O)Nc1ccccc1F)O2 | -4.6 | · | -14.1 | · | -16.5 | -3.2
CCCCC(=O)NC(c1ccc(C(C)C)cc1)c1ccc2cccnc2c1O (configuration not stated) | 12.6 | 3.8 | 10.3 | 111.8* | 15.9 | 21.6
COc1ccc(C2C(C(=O)c3ccccc3)=C(C)Nc3nc4ccccc4n32)c(OC)c1 (configuration not stated) | -3.2 | -3.8 | 2.1 | -5.1 | 52.9* | 75.8*
CN(C)c1ccc(Sc2ccc3nc(N)nc(N)c3c2)cc1 | -4.3 | · | 70.8* | · | 32.1 | 31.5
CCCNC(=O)C1(C)CCN1C(=O)Cc1ccc(C(C)C)cc1 (configuration not stated) | 8.6 | · | 1.0 | · | -11.0 | -2.0
CCOC(=O)c1cc(NC(=O)N(C(C)C)C2CCCCC2)c(C)nc1C | 6.6 | -5.3 | 20.8 | 11.7 | -4.0 | -4.8
Cc1ccnc(NC(=O)c2cc3ccccc3oc2=O)c1 | -201.7 | 0.3 | 10.8 | -202.5 | -30.1 | 59.6*
COC1C=CC=C(C)C(=O)NC2=CC(=O)C(N)=C(CC(C)CC(OC)C(O)C(C)C=C(C)C1OC(N)=O)C2=O (configuration not stated) | -44.7 | · | 40.1 | · | 17.5 | 70.0*
CC(=O)NC(c1ccc(C)cc1)c1cc(Cl)c2cccnc2c1O (configuration not stated) | 25.6 | 9.6 | 6.2 | ? | 17.6 | 12.1
c1ccc(C[C@H]2COc3c4ccccc4nn32)cc1 | -201.3 | · | -1.6 | · | · | ·
Cn1cc(CN2CCN(c3ncccn3)CC2)c(-c2cccc(Cl)c2)n1 | 4.4 | -2.7 | -8.8 | 0.4 | 0.3 | 1.7
CC(C)c1ccc(-c2csc3ncnc(N4CCN(C)CC4)c23)cc1 | 18.3 | 2.9 | 14.8 | 11.5 | 7.5 | 51.0*
CCN(CC)CCn1c2c(c(SCC(=O)Nc3ccc(F)c(F)c3)nc1=O)CCC2 | 14.3 | · | -6.5 | -21.3 | 0.8 | 12.1
COc1ccccc1N(C)S(=O)(=O)c1ccc(C(=O)Nc2nc(C)cs2)cc1 | 1.7 | -1.9 | -3.5 | -2.1 | 23.2 | 38.3
COc1ccc(/C=N/NC(=O)c2nc(-c3ccccc3)n(-c3ccccc3)n2)cc1 | -5.0 | -3.6 | 26.0 | 26.3 | -24.7 | -13.7
COc1ccc(C(=O)C(=O)N2CCN(c3ccc(C)cc3)CC2)cc1OC | 5.6 | · | -8.6 | · | · | ·
CNc1ncnc2c1ncn2[C@H]1CN(CCN2CCOCC2)C[C@@H](CO)O1 | 8.8 | · | -15.2 | · | 2.5 | 10.1
O=C1Nc2ccccc2-n2nnnc2C1N1CCN(c2ccc(C(F)(F)F)cc2[N+](=O)[O-])CC1 (configuration not stated) | 16.3 | · | 6.7 | · | · | ·
CCCN(CCC)c1ncnc2nc[nH]c12 | 27.6 | -4.9 | 2.9 | 41.2 | 50.2* | 62.8*
SMILES | HIF-2a inh | HSP90 refold inh | TRAIL sens C8 | aSyn UTR inh | TROY NFkB inh | TWEAK Fn14 block
Cc1cccc(N(CC(=O)NCc2ccccc2)C(=O)Cn2nnc(-c3ccc(C)o3)n2)c1 | -1.6 | 4.3 | 1.0 | 0.4 | 19.8 | -3.6
CC(C)CC(=O)Nc1ccc2nn(-c3ccccc3)nc2c1 | -306.3 | -4.0 | 18.3 | -178.3 | -59.0 | 2.6
O=C(Nc1nc(-c2ccc(S(=O)(=O)N3CCCC3)cc2)cs1)c1cccs1 | -10.4 | 1.4 | 30.1 | · | 53.3* | 54.8*
COc1cc2cc(C(=O)N/N=C/c3ccccc3Cl)[nH]c2cc1OC | -44.1 | 1.2 | 19.4 | 2.1 | -28.1 | 51.6*
CCn1cnc2cc(NCc3nc4ccccc4n3C)ccc21 | -100.8 | 13.2 | 37.8 | -107.7 | 69.2* | 85.8*
C[C@@H](C(=O)N[C@@H](Cc1c[nH]c2ccccc12)C(=O)O)n1nnc2ccccc2c1=O | 23.1 | 3.7 | -8.3 | -10.7 | -6.3 | 71.8*
CCOC(=O)c1cnc(-n2nc(C)cc2C)nc1Nc1ccc(O)cc1 | 14.1 | -1.0 | 20.5 | 19.6 | 50.8* | 30.4
CCC(C)Oc1cc(-c2ccnc(Nc3cccc(Cl)c3)n2)ccn1 (configuration not stated) | 10.5 | · | 34.5 | -26.9 | 43.6 | 91.3*
Oc1ccc(C23CC4CC(CC(C4)C2)C3)cc1O | 7.2 | 1.4 | -11.5 | 2.0 | 22.5 | 38.6
Cc1ccc(NC(=O)c2ccc3c(c2)OCCO3)nc1 | -30.1 | · | 74.3* | 49.4 | 28.8 | 61.9*
CCOC(=O)c1sc(NC(=S)NC(=O)c2ccc(OC)cc2)nc1C | -20.0 | 16.5* | 0.7 | -48.8 | -1.3 | -27.0
CN(CCOc1ccc(Cl)cc1)C(=O)c1cccc(S(=O)(=O)N2CCN(Cc3ccccc3)CC2)c1 | 3.6 | · | 26.6 | · | 39.4 | 57.5*
OC[C@@H]1CN(Cc2cccs2)C[C@H](n2cnc3c(N4CCCC4)ncnc32)O1 | 14.9 | · | -4.2 | · | -13.4 | 5.6
O=C(Nc1ccccc1-c1nc2ccccc2o1)c1ccc2c(c1)OCCO2 | · | 1.4 | · | · | · | ·
Cc1ccc(C2=C/C(=C/c3cccs3)C(=O)O2)cc1 | -123.6 | 3.8 | -2.6 | -28.4 | -31.8 | 52.9*
Cc1ccc2oc(-c3cccc(NC(=S)NC(=O)/C=C/c4ccco4)c3)nc2c1 | -22.8 | 7.8 | 20.3 | -38.7 | 77.0* | 90.4*
Cn1c(NCC2CCCCC2)nc2cc(-c3ccsc3)sc2c1=O | -1.9 | · | -9.8 | · | -1.4 | 21.0
CCCNC(=O)CCn1nc(-c2ccc(Cl)cc2)c2ccccc2c1=O | 15.0 | 7.4 | -5.2 | 82.1* | -6.9 | -3.5
CNc1cccc(-c2cccc(C(=O)N3CCOCC3)c2)n1 | -33.7 | · | -7.4 | · | -42.4 | -8.3
Cc1nn(-c2ccccc2)c(Cl)c1/C=N/NC(=O)c1ccn[nH]1 | -76.4 | 16.8* | 75.1* | -22.2 | -16.2 | 50.2*
O=C(NCc1cccs1)c1ccc2nc([C@@H]3O[C@H](CO)[C@H](O)[C@H](O)[C@H]3O)[nH]c2c1 | 5.9 | · | 14.2 | · | 17.0 | -5.2
CCOc1cc(/C=N/O)ccc1OCc1ccc(F)cc1 | -68.0 | -5.7 | -4.3 | -10.5 | -38.5 | -39.4
Cc1ccc(NCc2nnc(SCC(=O)c3ccc4c(c3)OCCO4)o2)c(C)c1 | 12.2 | 3.6 | -6.2 | 1.3 | 76.6* | 30.9
O=C(Cc1c(Cl)cccc1Cl)OCC(=O)N1CCOCC1 | 8.1 | · | 2.5 | · | 13.6 | 5.7
COc1ccc(S(=O)(=O)N2CCc3ccccc32)cc1C(=O)NC1(C)CCS(=O)(=O)C1 (configuration not stated) | 11.6 | · | -13.1 | · | 0.1 | -1.9
Cc1ccc(-c2csc(NC(=O)C3=NN(c4ccccc4)C(=O)CC3)n2)cc1 | -13.6 | 1.8 | 12.4 | -18.0 | 16.8 | 54.6*
O=C(CSc1nc2ccccc2c(=O)[nH]1)Nc1ccc(C(=O)O)cc1 | 15.7 | 0.6 | 1.9 | -10.6 | -9.2 | 3.1
CCN(CC)S(=O)(=O)c1ccc2c(c1)nc(SCC(=O)NC1CC1)n2-c1ccccc1OC | 18.2 | -3.0 | -5.3 | 6.3 | · | 61.0*
